Assay results reported in PubChem BioAssay AID1159580 (chemical genetic matrix, 2015).
“And” between values parts separate entries of the source, which are not always exact repeats. Equal values may be shown once. About 2,000 (36%) of roughly 5,500 compounds were called active. Not shown: some 18% with an inconclusive outcome. No stated cut-off is given here; in the data, active means normalized growth mostly below about 0.91 (no sharp cut-off); inconclusive means no clear call, values can overlap the other calls; inactive means mostly above about 0.92. The list shows a part of the results.

Test: chemical genetic growth profiling, strain panel (AID 1159580);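 further: tested at 20 µM; growth read once vehicle control cultures reached saturation at 30 °C; 1 = growth at the plate median or of vehicle wells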
Details: S. cerevisiae deletion strains, growth OD

Measured: normalized growth

CN1CCC[C@@H]1CCO[C@](C)(c1ccccc1)c1ccc(Cl)cc1
0.745 (active) and 0.991 (inactive): locus YJL095W, strain BCK1, stronger effect = lower value
active: locus YAL021C, strain ccr4, stronger effect = lower value 0.88 | locus YAL026C, strain drs2, stronger effect = lower value 0.62 | locus YBR021W, strain FUR4, stronger effect = lower value 0.671 | locus YDR137W, strain rgp1, stronger effect = lower value 1.24 [resistant] | locus YDR388W, stronger effect = lower value 0.911 | locus YER015W, strain faa2, stronger effect = lower value 0.798 | locus YER155C, strain BEM2 (second series), stronger effect = lower value 0.818 | locus YFR010W, strain ubp6, stronger effect = lower value 0.898 | locus YGR135W, strain pre9, stronger effect = lower value 0.879 | locus YGR229C, strain SMI1, stronger effect = lower value 0.491 | locus YGR252W, strain gcn5, stronger effect = lower value 0.688 | locus YHR027C, strain rpn1, stronger effect = lower value 0.904
inactive: locus YAL013W, strain DEP1, stronger effect = lower value 0.998 | locus YAL030W, strain snc1, stronger effect = lower value 1 | locus YBL061C, strain skt5, stronger effect = lower value 0.998 | locus YBR009C, strain hhf1, stronger effect = lower value 0.957 | locus YBR023C, strain chs3, stronger effect = lower value 0.949 | locus YBR171W, strain sec66, stronger effect = lower value 0.997 | locus YBR229C, strain ROT2, stronger effect = lower value 1.01 | locus YBR231C, strain swc5, stronger effect = lower value 0.984 | locus YBR279W, strain paf1, stronger effect = lower value 0.964 | locus YCL011C, strain gbp2, stronger effect = lower value 0.959 | locus YCL016C, strain dcc1, stronger effect = lower value 0.968 | locus YCL029C, strain bik1, stronger effect = lower value 0.991 | locus YCL069W, strain vba3, stronger effect = lower value 0.969 | locus YCR088W, strain abp1, stronger effect = lower value 0.999 | locus YDL005C, strain med2, stronger effect = lower value 1 | locus YDL035C, strain GPR1, stronger effect = lower value 0.913 | locus YDL040C, strain nat1, stronger effect = lower value 1 | locus YDL074C, strain BRE1, stronger effect = lower value 0.817 | locus YDL101C, strain DUN1, stronger effect = lower value 1.01 | locus YDL134C, strain PPH21, stronger effect = lower value 1.01 | locus YDL185W, strain tfp1, stronger effect = lower value 0.99 | locus YDL192W, strain arf1, stronger effect = lower value 1.01 | locus YDR001C, strain nth1, stronger effect = lower value 1.02 | locus YDR069C, strain doa4, stronger effect = lower value 0.955 | locus YDR101C, strain arx1, stronger effect = lower value 0.988 | locus YDR150W, strain NUM1, stronger effect = lower value 1.02 | locus YDR159W, strain sac3, stronger effect = lower value 1.01 | locus YDR162C, strain NBP2, stronger effect = lower value 0.993 | locus YDR195W, strain ref2 1.08 | locus YDR297W, strain sur2, stronger effect = lower value 0.998 | locus YDR318W, strain mcm21, stronger effect = lower value 0.984 | locus YDR334W, strain swr1, stronger effect = lower value 1.01 | locus YDR335W, strain msn5, stronger effect = lower value 0.987 | locus YDR392W, strain spt3, stronger effect = lower value 0.866 | locus YDR502C, strain sam2, stronger effect = lower value 0.97 | locus YEL003W, strain gim4, stronger effect = lower value 0.952 | locus YEL037C, strain rad23, stronger effect = lower value 0.993 | locus YEL061C, strain CIN8 (second series), stronger effect = lower value 1 | locus YEL061C, strain CIN8, stronger effect = lower value 1 | locus YER016W, strain bim1, stronger effect = lower value 0.992 | locus YER110C, stronger effect = lower value 0.999 | locus YER111C, strain swi4, stronger effect = lower value 1.02 | locus YER155C, strain BEM2, stronger effect = lower value 1.03 | locus YER167W, strain BCK2, stronger effect = lower value 1 | locus YGL078C, strain dbp3, stronger effect = lower value 0.99 | locus YGL086W, strain mad1, stronger effect = lower value 0.973 | locus YGL167C, strain pmr1, stronger effect = lower value 1.02 | locus YGL173C, strain kem1, stronger effect = lower value 0.955 | locus YGL227W, strain vid30, stronger effect = lower value 0.996 | locus YGL240W, strain doc1, stronger effect = lower value 0.919 | locus YGL248W, strain PDE1, stronger effect = lower value 1.01 | locus YGL253W, strain hxk2, stronger effect = lower value 0.916 | locus YGR078C, strain PAC10, stronger effect = lower value 0.95 | locus YHR013C, strain ard1, stronger effect = lower value 0.856 | locus YHR079C, strain IRE1 (second series), stronger effect = lower value 0.994 | locus YHR079C, strain IRE1, stronger effect = lower value 0.992 | locus YHR094C, strain hxt1, stronger effect = lower value 0.994 | locus YHR129C, strain ARP1, stronger effect = lower value 1.01 | locus YHR142W, strain chs7, stronger effect = lower value 0.884 | locus YHR200W, strain rpn10, stronger effect = lower value 1 | locus YIL066C, strain RNR3, stronger effect = lower value 0.978 | locus YIL073C, strain SPO22, stronger effect = lower value 0.904 | locus YIL125W, strain kgd1, stronger effect = lower value 0.999 | locus YIR030C, strain dcg1, stronger effect = lower value 0.993 | locus YJL092W, strain hpr5, stronger effect = lower value 0.982 | locus YJL095W, strain BCK1 (second series), stronger effect = lower value 0.923 | locus YJL115W, strain asf1, stronger effect = lower value 0.999 | locus YJL129C, strain trk1, stronger effect = lower value 0.921 | locus YJL134W, strain LCB3, stronger effect = lower value 1.01 | locus YJL154C, strain vps35, stronger effect = lower value 0.996 | locus YJL164C, strain tpk1, stronger effect = lower value 0.937 | locus YJL166W, strain qcr8, stronger effect = lower value 0.94 | locus YJL168C, strain set2, stronger effect = lower value 1 | locus YJL187C, strain SWE1 (second series), stronger effect = lower value 0.987 | locus YJL187C, strain SWE1, stronger effect = lower value 0.992 | locus YJR043C, strain POL32, stronger effect = lower value 1.03 | locus YJR066W, strain TOR1, stronger effect = lower value 0.97
0.843 (active) and 0.985 (inactive): locus YHR030C, strain SLT2, stronger effect = lower value
